Measurements taken from PubChem BioAssay.
The source made the active and inactive calls.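 How the source made its calls, unless noted: active means normalized viability below 100% at a tested concentration; inactive means the rest.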

Key:
[1] = Wnt pathway potentiators raising nuclear beta-catenin – imaging, WNT3A-conditioned medium, mouse C2C12, NPC library, primary screen (AID 1117326; in the data active means nuclear beta-catenin stimulation mostly above about 4.2%, no sharp cut-off; inactive means mostly below about 10%); conditions: stronger effect = higher value
[2] = stimulators of insulin release from INS-1E, primary screen, cell-based, 5 mM glucose, NPC library (AID 1117329;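 active means compound raises insulin release from rat beta cells at 5 mM glucose, no numeric limit stated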); conditions: rat INS-1E insulin secretion, at 10 µM, stronger effect = higher value
[3] = growth inhibition of GSK3B-pretreated HCT116 cells – cell-based, CellTiter-Glo, 0.2 to 20 µM (AID 1117336;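 active means compounds lowering colon cancer cell viability after pretreatment blocking the GSK3B kinase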); conditions: HCT116 viability after GSK3B inhibitor, at 20 µM, stronger effect = higher value
[4] = inhibition of endothelial tube formation, primary screen, imaging, VEGF stimulated, CD31 staining, tube area, NPC library (AID 1117340;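 active means compound that reduces growth-factor-driven endothelial tube area in a mixed cell culture, no cutoff stated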); conditions: VEGF-stimulated ADSC/ECFC co-culture, at 10 µM, stronger effect = higher value
[5] = GLP1 release stimulators, primary, NCI-H716, NPC library (AID 1117341;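 active means compound raises GLP1 secretion from the human gut endocrine cells, with no numeric limit stated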); conditions: NCI-H716 cells, at 10 µM, stronger effect = higher value
[6] = HCT116 colon cancer cell growth inhibition, primary screen, CellTiter-Glo luminescence, NPC library (AID 1117342;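 active means compounds that lower survival of HCT116 colon cancer cells in the luminescence readout, no numeric limit stated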); conditions: at 20 µM (top of the series)
[7] = reduced SW480 viability measured with CellTiter-Glo, NPC library, primary (AID 1117343;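 active means compounds that lower viability of the colon cancer cells in the luminescence readout, with no numeric limit stated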); conditions: CellTiter-Glo luminescence; at 20 µM (top of the series) unless noted
[8] = NPC library primary testing for decreased DLD-1 cell viability via CellTiter-Glo (AID 1117346;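 active means compounds that lower survival of DLD-1 colon cancer cells in the luminescence readout, no cutoff given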); conditions: DLD-1 viability, CellTiter-Glo luminescence; at 20 µM (top of the series)
[9] = drug combination growth inhibition, ovarian cancer – cell-based, oncology-focused library, rucaparib conditional, profiling panel (AID 1508598); conditions: patient-derived ovarian cancer cells, CellTiter-Glo viability, 144 h, stronger effect = lower value
[10] = target: NAD(+) hydrolase SARM1 (Homo sapiens) (UniProt Q6SZW1); assay: blocking NAD cleavage by SARM1 SAM-TIR – cell lysate, NAD-Glo luminescence (AID 1508614;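 active means compound whose remaining NAD level is above about 45 nM, limit read from the data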); conditions: SAM-TIR HEK293T lysate NADase, at 1 µM, stronger effect = higher value
Chain of NAD(+) hydrolase SARM1 (Homo sapiens) (Q6SZW1 whole entry, looked up): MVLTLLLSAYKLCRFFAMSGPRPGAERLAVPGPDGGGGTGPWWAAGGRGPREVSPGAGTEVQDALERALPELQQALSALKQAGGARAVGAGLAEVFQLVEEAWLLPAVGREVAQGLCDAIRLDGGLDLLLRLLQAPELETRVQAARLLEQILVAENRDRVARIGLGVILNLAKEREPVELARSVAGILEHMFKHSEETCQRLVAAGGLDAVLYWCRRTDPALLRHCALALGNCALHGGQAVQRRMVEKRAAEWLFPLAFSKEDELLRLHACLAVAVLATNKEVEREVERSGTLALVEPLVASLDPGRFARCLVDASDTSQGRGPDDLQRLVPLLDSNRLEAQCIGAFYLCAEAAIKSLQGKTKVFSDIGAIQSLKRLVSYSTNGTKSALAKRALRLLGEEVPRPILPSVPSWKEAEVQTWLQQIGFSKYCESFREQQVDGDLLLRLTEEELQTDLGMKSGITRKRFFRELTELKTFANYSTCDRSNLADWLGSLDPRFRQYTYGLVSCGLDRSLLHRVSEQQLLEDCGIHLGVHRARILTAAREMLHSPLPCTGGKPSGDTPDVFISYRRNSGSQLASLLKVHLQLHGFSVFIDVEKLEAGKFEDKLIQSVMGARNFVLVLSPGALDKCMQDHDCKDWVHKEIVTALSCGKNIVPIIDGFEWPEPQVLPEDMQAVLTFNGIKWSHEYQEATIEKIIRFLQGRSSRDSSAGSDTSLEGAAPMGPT

O=c1[nH]c(=O)n([C@H]2CCCO2)cc1F
active: viability ([9]; at 0.00488 µM, OCI-P5x cells, with rucaparib 20 µM, 100% = cells with rucaparib alone) 96% | viability ([9]; at 0.0195 µM, OCI-P5x cells, with rucaparib 20 µM, 100% = cells with rucaparib alone) 94.8% | viability ([9]; at 0.0195 µM, OCI-P5x cells, without rucaparib) 99.2% | viability ([9]; at 0.313 µM, OCI-C5x cells, with rucaparib 10 µM, 100% = cells with rucaparib alone) 31.7% | viability ([9]; at 0.313 µM, OCI-C5x cells, without rucaparib) 24.1% | viability ([9]; at 0.313 µM, OCI-P5x cells, with rucaparib 20 µM, 100% = cells with rucaparib alone) 47.7% | viability ([9]; at 0.313 µM, OCI-P5x cells, without rucaparib) 16.2% | viability ([9]; at 1.25 µM, OCI-P5x cells, with rucaparib 20 µM, 100% = cells with rucaparib alone) 97.8% | viability ([9]; at 1.25 µM, OCI-P5x cells, without rucaparib) 97.2% | viability ([9]; at 5 µM, OCI-P5x cells, with rucaparib 20 µM, 100% = cells with rucaparib alone) 87.8% | viability ([9]; at 5 µM, OCI-P5x cells, without rucaparib) 94.3%
0.4%: nuclear beta-catenin stimulation ([1]; stimulation, at 2 µM)
inactive: nuclear beta-catenin stimulation ([1]; at 10 µM) 0.6% | insulin secretion stimulation [2] -1.4% | viability decrease [3] 6% | tube area decrease [4] 3.6% | GLP1 secretion stimulation [5] -1.7% | inhibition of viability [6] 16% | viability decrease (inhibition) [7] 13.4% | viability decrease (inhibition) [8] 11.5% | viability ([9]; at 0.000305 µM, OCI-C5x cells, with rucaparib 10 µM, 100% = cells with rucaparib alone) 106% | viability ([9]; at 0.000305 µM, OCI-C5x cells, without rucaparib) 122% | viability ([9]; at 0.000305 µM, OCI-P5x cells, with rucaparib 20 µM, 100% = cells with rucaparib alone) 115% | viability ([9]; at 0.000305 µM, OCI-P5x cells, without rucaparib) 110% | viability ([9]; at 0.00122 µM, OCI-C5x cells, with rucaparib 10 µM, 100% = cells with rucaparib alone) 119% | viability ([9]; at 0.00122 µM, OCI-C5x cells, without rucaparib) 122% | viability ([9]; at 0.00122 µM, OCI-P5x cells, with rucaparib 20 µM, 100% = cells with rucaparib alone) 106% | viability ([9]; at 0.00122 µM, OCI-P5x cells, without rucaparib) 107% | viability ([9]; at 0.00488 µM, OCI-C5x cells, with rucaparib 10 µM, 100% = cells with rucaparib alone) 103% | viability ([9]; at 0.00488 µM, OCI-C5x cells, without rucaparib) 127% | viability ([9]; at 0.00488 µM, OCI-P5x cells, without rucaparib) 106% | viability ([9]; at 0.0195 µM, OCI-C5x cells, with rucaparib 10 µM, 100% = cells with rucaparib alone) 107% | viability ([9]; at 0.0195 µM, OCI-C5x cells, without rucaparib) 121% | viability ([9]; at 0.0781 µM, OCI-C5x cells, with rucaparib 10 µM, 100% = cells with rucaparib alone) 104% | viability ([9]; at 0.0781 µM, OCI-C5x cells, without rucaparib) 112% | viability ([9]; at 0.0781 µM, OCI-P5x cells, with rucaparib 20 µM, 100% = cells with rucaparib alone) 106% | viability ([9]; at 0.0781 µM, OCI-P5x cells, without rucaparib) 107% | viability ([9]; at 1.25 µM, OCI-C5x cells, with rucaparib 10 µM, 100% = cells with rucaparib alone) 110% | viability ([9]; at 1.25 µM, OCI-C5x cells, without rucaparib) 115% | viability ([9]; at 5 µM, OCI-C5x cells, with rucaparib 10 µM, 100% = cells with rucaparib alone) 133% | viability ([9]; at 5 µM, OCI-C5x cells, without rucaparib) 111%

COc1ccc(-n2nc(CCC(=O)N(C)O)cc2-c2ccc(Cl)cc2)cc1
0.2%: nuclear beta-catenin stimulation ([1]; stimulation, at 2 µM)
active: viability decrease [3] 91.8% | inhibition of viability [6] 94.4% | viability decrease (inhibition) [7] 130% | viability decrease (inhibition) [8] 102%
inactive: nuclear beta-catenin stimulation ([1]; at 10 µM) 0.6% | insulin secretion stimulation [2] 2.7% | tube area decrease [4] 19.2% | GLP1 secretion stimulation [5] 9.1% | remaining NAD [10] 10 nM
